# System: TESK1
# Conditions: concentration: 1 μM, replicates: in singlicate; n = 1
# 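Note: KINOMEscan kinase panel screen.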
row,Compound,%Inh [%]
1,Cc1ccc(C(=O)N2CC[C@@H](O)C2)cc1-n1c(C)cc(OCc2ccc(F)cc2F)c(Br)c1=O,0
2,Oc1cc(Nc2ccnc3cc(I)ccc23)ccc1F [GW552771],13
3,c1ccc(-c2n[nH]cc2Nc2ccnc3ccccc23)nc1 [GW694077],11
4,CC(C)c1nc(-c2cccc(NS(=O)(=O)c3c(F)cccc3F)c2F)c(-c2ccnc(Nc3ccc(N4CCOCC4)nc3)n2)s1 [GSK2008607],100
5,Cn1cc(-c2[nH]c3cc(NC(=O)[C@H](N)C4CCCCC4)cc4c3c2C=NNC4=O)cn1,15
6,C[C@@H](Oc1cc(-n2cnc3cc(-c4ccnc(NCCS(C)(=O)=O)c4)ccc32)sc1C(N)=O)c1ccccc1Cl [GSK907232],28

# System: TGFBR1
# Conditions: concentration: 1 μM, replicates: in singlicate; n = 1
row,Compound,%Inh [%]
1,Cn1cc(-c2ccc3c(c2)CCN3C(=O)Cc2cccc(Cl)c2)c2c(N)ncnc21 [GSK2606590],0
2,COc1ccc(-c2coc3ccc(-c4nnc(SCc5ccc(OC)c(C(F)(F)F)c5)o4)cc23)cc1,6
3,CCS(=O)(=O)c1ccc(OC)c(Nc2nccc(-c3c(-c4cccc(NC(=O)c5c(F)cccc5F)c4)nn4ncccc34)n2)c1 [GSK326180],22
4,O=C(Nc1cccc(-c2nn3ccccc3c2-c2ccnc(Nc3cccc(C(F)(F)F)c3)n2)c1)c1c(F)cccc1F [GSK292658],6
5,NCCCC(NC(=O)c1cc(Br)c(-c2ccnc3[nH]ccc23)s1)c1ccccc1.O=C(O)C(F)(F)F.O=C(O)C(F)(F)F (stereo not shown) [GSK1287544],0
6,CC(=O)Nc1nc2cnc(Nc3cc(NC(=O)c4cccc(C5(C#N)CC5)c4Cl)ccc3C)nc2s1,4
7,COc1ccc(CNC(=O)NC2CCN(c3ccnc(Nc4ccc(F)cc4)n3)CC2)cc1 [GSK1379788],18
8,Clc1ccc(-c2nn3ncccc3c2-c2ccnc(Nc3ccc4c(c3)OCCO4)n2)cc1 [GW829116],46
9,CC(C)(C)c1ccc2nccc(Nc3cccc(O)c3)c2c1 [GW856795],42
10,COc1cc(Nc2nccc(N3CCC(NC(=O)Nc4cccc(C(C)=O)c4)C3)n2)cc(OC)c1OC (stereo not shown) [GSK1379753],0
11,COc1cc(Nc2nccc(-c3c(-c4cccc(NC(=O)c5c(F)cccc5F)c4)nn4ccccc34)n2)cc(OC)c1OC [GSK323521],0
12,COc1cccc(NC(=O)NC2CCN(c3ccnc(Nc4cc(OC)c(OC)c(OC)c4)n3)C2)c1 (stereo not shown) [GSK1379763],4
13,O=C(O)C(F)(F)F.O=C(O)C(F)(F)F.O=c1[nH]ccc2nc(N[C@@H]3CCCNC3)nc(Nc3ccc(S(=O)(=O)N4CCOCC4)cc3)c12 [GSK2177277],32
14,CCCCc1nn2ncccc2c1-c1ccnc(Nc2ccc(N3CCN(C)CC3)cc2)n1 [GW684941],80
15,CN(c1ccc(NC(=O)Nc2cc(C(F)(F)F)ccc2F)cc1)c1ccnc(Nc2ccc(S(N)(=O)=O)cc2)n1 [GW809893],0
16,Nc1ncc(-c2cccnc2)c2scc(-c3ccc4c(c3)CCN4C(=O)Cc3ccccc3)c12 [GSK683281],0
17,Cc1ccc(C(=O)Nc2ccc(Nc3ccnc4cc(-c5nccs5)ccc34)cc2O)cc1.Cl [GW494702],40
18,COc1cc(Nc2nccc(N3CCC(NC(=O)c4cc5ccccc5s4)C3)n2)cc(OC)c1OC (stereo not shown) [GSK1379760],0
19,O=C(Nc1cccc(-c2nn3ccccc3c2-c2ccnc(Nc3cccc(F)c3)n2)c1)c1c(F)ccc(F)c1Cl [GSK357952],2
20,CN(C)Cc1ccc(-c2ccc3c(Nc4ccc(Oc5ccccn5)cc4)ccnc3c2)o1 [GW567148],0
21,CNC(=O)c1ccccc1Nc1nc(Nc2ccc(N3CCOCC3)cc2)ncc1Cl.Cl [GSK1576028],93
22,Cl.Cl.NCC(NC(=O)c1cc(-c2ccccc2)c(-c2ccnc3[nH]ccc23)s1)c1ccccc1 (stereo not shown) [GSK1321561],0
23,COc1ccc(Nc2nccc(N3CCC(NC(=O)Nc4cccc(OC)c4)C3)n2)cc1 (stereo not shown) [GSK1379742],0
24,COC(=O)Nc1nc2cc(Oc3ccc(NC(=O)Nc4cc(C(F)(F)F)ccc4F)cn3)ccc2[nH]1.Cl.Cl [GW681170],0
25,O=C(Nc1n[nH]c2cc(-c3ccoc3)ccc12)C1CC1 [SB-738481],0

# From PMC5540273 (PLoS ONE, 2017)
